Experimental data from the supplement of paper PMC6555819.

Assays:
Test in all cases: PBM binding z-score (relative to random genomic background probes); higher = stronger binding; sequences stand for … in GC…GCGATTGACAGCGTAGAATGAAGG
[1] = system: FXR:RXRa (NR concentration 270 nM, RXRa partner concentration 90 nM)
Summary of the method: (§1)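 On custom Agilent 4×180K arrays, double-stranded probes with 34-nt variable regions carried direct-repeat seeds, single-nucleotide variants, half-site ablations or random human genomic background. Ligand-free nuclear receptor dimers were applied for 1 h, and binding was read with antibodies against each partner (one per run). Binding z-scores come from regression-normalized fluorescence, with the random background probes as reference.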

[2] = system: LXRa:RXRa (NR concentration 270 nM, RXRa partner concentration 90 nM)
Summary of the method: as §1

[3] = system: LXRa homodimer (NR concentration 270 nM)
Summary of the method: as §1

[4] = system: LXRb:RXRa (NR concentration 270 nM, RXRa partner concentration 90 nM)
Summary of the method: as §1

[5] = system: LXRb homodimer (NR concentration 270 nM)
Summary of the method: as §1

[6] = system: PPARa:RXRa (NR concentration 270 nM, RXRa partner concentration 90 nM)
Summary of the method: as §1

[7] = system: PPARg:RXRa (NR concentration 180 nM, RXRa partner concentration 90 nM)
Summary of the method: as §1

[8] = system: PPARg:RXRa 270nM:90nM, anti-RXR (NR concentration 270 nM, RXRa partner concentration 90 nM)
Summary of the method: as §1

[9] = system: PPARg:RXRa 30nM:10nM, anti-RXR (NR concentration 30 nM, RXRa partner concentration 10 nM)
Summary of the method: as §1

[10] = system: PPARg:RXRa 90nM:30nM, anti-RXR (NR concentration 90 nM, RXRa partner concentration 30 nM)
Summary of the method: as §1

[11] = system: PPARg:RXRa DBDmut IVT, anti-RXR (DBD mutation: RXRa K156A/R161A, NR concentration 270 nM, RXRa partner concentration 90 nM)
Summary of the method: as §1

[12] = system: PPARg:RXRa IVT, anti-PPARg (NR concentration 270 nM, RXRa partner concentration 90 nM)
Summary of the method: as §1

[13] = system: PPARg DBDmut:RXRa IVT, anti-PPARg (DBD mutation: PPARg1 K132A/R137A, NR concentration 270 nM, RXRa partner concentration 90 nM)
Summary of the method: as §1

[14] = system: PPARg DBDmut IVT, anti-PPARg (DBD mutation: PPARg1 K132A/R137A, NR concentration 270 nM)
Summary of the method: as §1

[15] = system: PPARg homodimer (NR concentration 180 nM)
Summary of the method: as §1

[16] = system: PXR:RXRa (NR concentration 270 nM, RXRa partner concentration 90 nM)
Summary of the method: as §1

[17] = system: PXR homodimer (NR concentration 270 nM)
Summary of the method: as §1

[18] = system: RARa:RXR (NR concentration 270 nM, RXRa partner concentration 90 nM)
Summary of the method: as §1

[19] = system: RARa homodimer (NR concentration 270 nM)
Summary of the method: as §1

[20] = system: RARb:RXRa (NR concentration 270 nM, RXRa partner concentration 90 nM)
Summary of the method: as §1

Sequence	PBM binding z-score [1]	PBM binding z-score [2]	PBM binding z-score [3]	PBM binding z-score [4]	PBM binding z-score [5]	PBM binding z-score [6]	PBM binding z-score [7]	PBM binding z-score [8]	PBM binding z-score [9]	PBM binding z-score [10]	PBM binding z-score [11]	PBM binding z-score [12]	PBM binding z-score [13]	PBM binding z-score [14]	PBM binding z-score [15]	PBM binding z-score [16]	PBM binding z-score [17]	PBM binding z-score [18]	PBM binding z-score [19]	PBM binding z-score [20]
CCAGACAGGTGAAAGGAAACTCAGTCTGGTACGC	-0.00156	-0.109	-0.46	-0.0929	-0.489	0.52	0.81	1	-0.0154	0.657	1.07	0.474	-0.232	-0.58	0.283	-0.274	-0.261	0.0734	-0.148	0.522
GTTGCTAGGTCAACTGATGGTCAGCTAAAGCTCG	4.29	3.62	0.729	2.08	0.507	3.96	3.38	3.96	0.825	2.71	5.15	4.94	1.14	-0.255	1.33	1.47	-0.554	3.03	-0.133	4.26
TCATATAGGTAATACAGGTGAAAGTTGGCATCTA	1.53	1.59	0.587	1.49	0.359	2.79	3.47	4.06	4.44	4.48	4.09	3.7	1.17	1.27	1.53	1.23	0.642	1.77	1.84	0.87
TGTCAAAGTTCAAAGGTAGCGTAAGTATCCACAC	6.72	6.04	4.44	4.05	1.42	5.57	8.17	7.45	4.48	7.05	0.0975	4.06	0.876	0.963	-0.119	5.11	3.16	4.97	0.73	5.09
AGAAGGAGGTTATACGTAGATCAGGGAAGAAAGT	1.61	1.45	0.366	1.43	0.303	2.43	1.33	1.28	0.492	0.986	2.41	1.24	2.08	0.617	1.18	1	1.06	0.963	1.33	1.34
AGAATGAGTTTATTAAGATCAGGGAATTGCGGTC	-0.0233	-0.176	0.0886	-0.353	0.198	-0.254	0.0616	-0.094	-0.0755	-0.195	-0.196	-0.106	0.457	0.0162	0.334	1.31	2.04	0.154	0.655	0.143
TCAAATAGGTAAAAGGTGAAAGTCGGTGTGGTAA	2.23	1.93	0.419	2.06	-0.106	5.45	8.26	8.33	8.45	9.13	4.66	4.53	0.779	0.749	2.29	1.91	0.411	3.31	1.82	2.27
CTACCAAGGTGAACAAGGTCGTTGAGTACTATTC	1.64	1.36	0.0569	1.83	-0.22	2.53	1.04	1.24	0.0413	0.542	2.21	2.45	-0.822	-0.624	0.759	3.07	6.86	2.48	0.402	2.24
ACAGACAGGTGAATGAAGGTAACTCAGCTGGACG	0.255	-0.0154	-0.43	-0.273	-0.569	0.447	0.97	0.258	0.0803	0.0876	0.834	1.06	0.562	-0.518	-0.217	-0.156	-0.221	0.42	-0.316	0.743
CCGAGCAGGCCAATCTGGGTCACTCAAGGCTTGA	1.11	1.16	-0.65	0.371	-1.25	2.65	2.05	2.12	-0.249	1.21	3.97	4.58	-1.06	-1.1	0.368	0.937	-0.646	1.17	-1.1	1.77
GCATATAAGTAATACAAGGTGAAAGTCCGATTGT	0.578	0.301	0.499	0.331	-0.122	0.85	0.911	0.715	0.283	0.301	0.462	0.546	0.743	0.728	0.405	0.436	0.309	1.13	0.698	0.452
CTCGAAAGGTCGTGCTCCGGTGAGTATACCAAAC	5.22	3.95	0.167	3.33	0.24	4.95	2.82	4.07	0.826	2.65	0.784	1.77	0.64	0.56	2.34	3.57	0.18	4.87	-0.416	4.04
TAGACTAGGTCATTGGGCCAGTATAGTACGCATC	3.51	2.61	0.548	1.56	0.785	3.89	5.62	5.24	2.45	4.58	5.72	6.51	1.28	0.786	1.15	1.2	0.294	1.65	0.657	3.45
